# Columns and labels:
# Assay in all cases: DAPPL (digital affinity profiling via proximity ligation, sequencing); 10 mM Tris-HCl pH 7.5, 50 mM NaCl, 1 mM DTT, 4% glycerol, room temperature, 30 min; GST-TFs on glutathione beads, 16-mer random dsDNA library, 0.1% formaldehyde crosslink after washing; high values mean tight binding
# Conditions in all cases: protein: recombinant; tags: N-terminal GST; dsDNA, one strand shown
# FLI1 = biological target: T1, FLI1 (Homo sapiens, UniProt Q01543 1-452)
# T1 sequence: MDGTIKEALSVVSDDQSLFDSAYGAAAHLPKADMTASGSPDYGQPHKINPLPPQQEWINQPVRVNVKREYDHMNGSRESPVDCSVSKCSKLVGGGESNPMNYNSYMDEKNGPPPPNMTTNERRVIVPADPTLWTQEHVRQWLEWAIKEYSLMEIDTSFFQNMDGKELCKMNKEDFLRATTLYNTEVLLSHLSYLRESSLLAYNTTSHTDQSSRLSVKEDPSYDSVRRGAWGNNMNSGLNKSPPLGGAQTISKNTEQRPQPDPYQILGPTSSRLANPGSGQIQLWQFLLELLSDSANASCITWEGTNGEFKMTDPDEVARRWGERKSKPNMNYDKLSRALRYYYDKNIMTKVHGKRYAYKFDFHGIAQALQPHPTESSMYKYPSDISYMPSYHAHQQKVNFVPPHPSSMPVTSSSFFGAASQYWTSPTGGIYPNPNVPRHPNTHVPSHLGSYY
# Method in brief: (§1)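 Sequencing on an Illumina NextSeq500 followed washing, crosslinking with 0.1% formaldehyde, proximity ligation (BsaI/T4 ligase, 1 h, 37 °C) and PCR amplification of pools that had been incubated for 30 min at room temperature with 200 nmole of a random double-stranded 16-mer DNA library in Tris/NaCl/DTT/glycerol buffer. Each pool held DNA-barcoded human transcription factors, expressed in yeast as GST fusions and captured on glutathione beads, plus a tag-only sample. Binding signal is a hexamer's read frequency for a factor divided by its frequency in the tag-only sample.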
# GABPA = biological target: T2, GABPA (Homo sapiens, UniProt Q06546 1-454)
# T2 sequence: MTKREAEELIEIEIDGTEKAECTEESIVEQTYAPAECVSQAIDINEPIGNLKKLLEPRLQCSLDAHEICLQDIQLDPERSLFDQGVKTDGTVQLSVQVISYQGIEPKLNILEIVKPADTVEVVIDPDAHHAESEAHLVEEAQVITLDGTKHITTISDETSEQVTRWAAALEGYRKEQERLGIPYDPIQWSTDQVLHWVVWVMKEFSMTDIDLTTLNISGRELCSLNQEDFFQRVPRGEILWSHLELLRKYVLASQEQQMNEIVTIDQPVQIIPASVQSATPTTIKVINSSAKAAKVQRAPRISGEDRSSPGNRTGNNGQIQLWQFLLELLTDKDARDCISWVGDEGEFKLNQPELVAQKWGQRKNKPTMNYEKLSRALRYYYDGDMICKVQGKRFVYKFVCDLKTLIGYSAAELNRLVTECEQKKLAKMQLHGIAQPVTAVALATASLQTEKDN
# Method in brief: as §1
# ERG = biological target: T3, ERG (Homo sapiens, UniProt P11308 1-479)
# T3 sequence: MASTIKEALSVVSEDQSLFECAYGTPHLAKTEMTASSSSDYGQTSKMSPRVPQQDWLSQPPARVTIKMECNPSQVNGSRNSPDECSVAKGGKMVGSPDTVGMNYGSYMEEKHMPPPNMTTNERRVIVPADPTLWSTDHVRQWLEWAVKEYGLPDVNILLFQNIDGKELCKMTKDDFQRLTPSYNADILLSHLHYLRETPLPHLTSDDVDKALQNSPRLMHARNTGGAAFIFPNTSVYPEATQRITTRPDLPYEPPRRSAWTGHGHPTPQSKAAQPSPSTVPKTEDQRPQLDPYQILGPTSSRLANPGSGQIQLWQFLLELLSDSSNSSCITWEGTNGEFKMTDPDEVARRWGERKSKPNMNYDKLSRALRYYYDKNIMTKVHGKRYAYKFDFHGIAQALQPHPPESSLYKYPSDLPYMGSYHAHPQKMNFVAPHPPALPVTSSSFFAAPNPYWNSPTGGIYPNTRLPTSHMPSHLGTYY
# Method in brief: as §1
# ELF1 = ELF1 (Homo sapiens, UniProt P32519 1-619)
# Sequence of ELF1 (P32519 whole entry): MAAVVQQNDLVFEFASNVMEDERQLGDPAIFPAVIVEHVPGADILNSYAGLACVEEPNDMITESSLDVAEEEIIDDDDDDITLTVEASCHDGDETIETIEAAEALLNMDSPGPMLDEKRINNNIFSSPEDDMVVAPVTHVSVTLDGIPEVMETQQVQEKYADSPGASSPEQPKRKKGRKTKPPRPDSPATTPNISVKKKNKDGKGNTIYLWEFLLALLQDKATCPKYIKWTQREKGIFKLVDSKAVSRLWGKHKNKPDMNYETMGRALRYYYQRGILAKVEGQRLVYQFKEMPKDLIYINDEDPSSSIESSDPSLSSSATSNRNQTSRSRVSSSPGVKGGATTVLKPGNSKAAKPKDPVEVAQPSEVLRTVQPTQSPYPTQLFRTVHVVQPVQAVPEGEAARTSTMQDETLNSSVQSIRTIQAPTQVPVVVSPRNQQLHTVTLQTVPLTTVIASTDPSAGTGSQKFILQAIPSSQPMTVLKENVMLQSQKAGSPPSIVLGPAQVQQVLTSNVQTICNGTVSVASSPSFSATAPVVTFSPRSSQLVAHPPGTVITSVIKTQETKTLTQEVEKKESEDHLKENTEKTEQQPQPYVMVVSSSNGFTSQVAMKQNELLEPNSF
# Method in brief: as §1
# EHF = biological target: T4, EHF (Homo sapiens, UniProt Q9NZC4 1-300)
# T4 sequence: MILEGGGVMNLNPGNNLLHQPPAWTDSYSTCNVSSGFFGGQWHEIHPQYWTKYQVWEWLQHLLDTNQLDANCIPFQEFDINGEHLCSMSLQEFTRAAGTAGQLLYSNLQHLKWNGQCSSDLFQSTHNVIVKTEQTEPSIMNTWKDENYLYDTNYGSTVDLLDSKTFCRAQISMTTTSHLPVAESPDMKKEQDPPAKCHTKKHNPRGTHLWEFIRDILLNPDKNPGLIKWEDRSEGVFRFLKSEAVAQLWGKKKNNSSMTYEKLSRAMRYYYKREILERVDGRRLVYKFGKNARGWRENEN
# Method in brief: as §1
# SPI1 = SPI1 (Homo sapiens, UniProt P17947 1-270)
# Method in brief: as §1
# SPIB = SPIB (Homo sapiens, UniProt Q01892 1-262)
# Sequence of SPIB (Q01892 whole entry): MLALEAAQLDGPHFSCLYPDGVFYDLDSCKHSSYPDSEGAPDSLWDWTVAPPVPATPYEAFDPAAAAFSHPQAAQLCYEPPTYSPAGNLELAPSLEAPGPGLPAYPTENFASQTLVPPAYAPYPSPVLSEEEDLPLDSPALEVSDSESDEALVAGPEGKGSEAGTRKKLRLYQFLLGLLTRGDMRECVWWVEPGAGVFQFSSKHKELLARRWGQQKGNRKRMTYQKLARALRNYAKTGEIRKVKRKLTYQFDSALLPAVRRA
# Method in brief: as §1
# ELK3 = biological target: T5, ELK3 (Homo sapiens, UniProt P41970 1-407)
# T5 sequence: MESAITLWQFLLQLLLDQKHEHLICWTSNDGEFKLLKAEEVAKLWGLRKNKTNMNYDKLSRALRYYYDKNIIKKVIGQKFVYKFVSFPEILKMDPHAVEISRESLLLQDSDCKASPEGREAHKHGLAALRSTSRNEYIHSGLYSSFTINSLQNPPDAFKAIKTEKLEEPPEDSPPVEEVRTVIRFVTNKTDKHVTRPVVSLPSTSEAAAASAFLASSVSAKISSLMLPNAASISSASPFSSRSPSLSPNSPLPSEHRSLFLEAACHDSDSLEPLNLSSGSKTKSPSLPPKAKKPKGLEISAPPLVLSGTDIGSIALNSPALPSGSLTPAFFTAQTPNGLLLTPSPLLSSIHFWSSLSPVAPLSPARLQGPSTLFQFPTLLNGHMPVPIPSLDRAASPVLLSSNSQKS
# Method in brief: as §1
# FEV = biological target: T6, FEV (Homo sapiens, UniProt Q99581 1-238)
# T6 sequence: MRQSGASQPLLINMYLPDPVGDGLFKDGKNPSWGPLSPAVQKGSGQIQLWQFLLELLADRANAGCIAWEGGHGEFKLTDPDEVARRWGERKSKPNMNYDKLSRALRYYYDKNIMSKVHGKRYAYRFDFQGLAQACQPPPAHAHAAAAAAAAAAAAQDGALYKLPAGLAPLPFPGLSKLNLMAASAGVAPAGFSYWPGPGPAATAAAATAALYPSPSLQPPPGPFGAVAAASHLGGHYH
# Method in brief: as §1
sequence,measurement,setting,value
CATTGC,binding signal,FLI1,"1.22 fold enrichment (6-mer frequency, TF over GST control)"
same,binding signal,GABPA,"1.08 fold enrichment (6-mer frequency, TF over GST control)"
same,binding signal,ERG,"1.11 fold enrichment (6-mer frequency, TF over GST control)"
same,binding signal,ELF1,"1.09 fold enrichment (6-mer frequency, TF over GST control)"
same,binding signal,EHF,"1.15 fold enrichment (6-mer frequency, TF over GST control)"
same,binding signal,SPI1,"1.05 fold enrichment (6-mer frequency, TF over GST control)"
same,binding signal,SPIB,"1 fold enrichment (6-mer frequency, TF over GST control)"
same,binding signal,ELK3,"1.15 fold enrichment (6-mer frequency, TF over GST control)"
same,binding signal,FEV,"1.04 fold enrichment (6-mer frequency, TF over GST control)"
